This note sets out measurements from PubChem BioAssay (NCATS).

Test [1] concerns the target Peroxisome proliferator-activated receptor gamma (Homo sapiens) (UniProt P37231). Put plainly: qHTS assay for small molecule antagonists of peroxisome proliferator-activated receptor gamma signaling (AID 588537; active = well fitted inhibition curve with a large enough effect in the signal ratio, with a control signal flat, not every such curve was filed as active; the % refers to the signal ratio;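 also: reporter cells co-stimulated with 50 nM rosiglitazone agonist during compound treatment; % of control where 0% means no effect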). Conditions: HEK293 PPARg-UAS-bla, beta-lactamase ratio, antagonist mode; series mostly up to 76.8 µM. In a few lines: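 Step one: plate 3000 HEK293 UAS-bla cells per well in medium with 1% stripped serum and hold 6-6.5 h at 37 C. Step two: add compound and 50 nM agonist for 16 h. Step three: CCF4 loading, fluorescence read.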

The nature of test [2]: qHTS assay for small molecule agonists of retinoid X receptor alpha signaling (AID 588544; calls by dose curve). Conditions: HEK293T RXRa-UAS-bla, beta-lactamase reporter, 18 h; 530 nm emission. For orientation: Quantitative high-throughput screening tests each substance at several concentrations.
The target in test [3] is Retinoic acid receptor RXR-alpha (Homo sapiens) (UniProt P19793). Described as above. Conditions: HEK293T RXRa-UAS-bla, beta-lactamase reporter, 18 h; series mostly up to 76.7 µM.
Test [4] is described as follows: qHTS assay for small molecule antagonists of retinoid X receptor alpha signaling (AID 588546; active = well fitted inhibition curve with a large enough effect in the signal ratio, with a control signal flat, not every such curve was filed as active; the % refers to the signal ratio;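 also: cells stimulated with 9-cis-retinoic acid as agonist; % is scaled to controls: 0 for no effect and ±100 for the full control effect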). To be noted: HEK293T RXRa-UAS-bla, beta-lactamase ratio, antagonist mode; measured here: W530 green channel, cytotoxicity proxy. The gist of the method:
(§1)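 Beta-lactamase reporter inhibition, read as CCF4 fluorescence ratio (ex 405, em 460/530 nm) after 2 h at RT. HEK293T UAS-bla cells, 2500/well, were stimulated with 9-cis-RA at 500 or 100 nM final alongside test compound for 18 h at 37 C.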

For test [5], the target named is Retinoic acid receptor RXR-alpha (Homo sapiens) (UniProt P19793). Described as above. To be noted: HEK293T RXRa-UAS-bla, beta-lactamase ratio, antagonist mode. The gist of the method:
as §1

The target in test [6] is Thyroid hormone receptor beta (Homo sapiens) (UniProt P10828). Put plainly: qHTS assay for small molecule antagonists of thyroid hormone receptor beta signaling (AID 588547; active = well fitted inhibition curve with a large enough effect in the signal ratio, with a control signal flat, not every such curve was filed as active; the % refers to the signal ratio;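 also: cells stimulated with 0.4 nM T3 agonist during compound exposure; % is scaled to controls: 0 for no effect and ±100 for the full control effect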). Conditions: TR-UAS-bla HEK293, beta-lactamase ratio, antagonist mode, 18 h. In a few lines: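 TR-UAS-bla GripTite HEK293 cells in 2% charcoal/dextran FBS medium; compounds 0.59 nM to 92 uM with T3 at 0.4nM final, 18 h at 37 C. Beta-lactamase read by CCF4 fluorescence (460/530 nm); Hill fits gave IC50 and efficacy.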

The target of test [7] is Voltage-gated inwardly rectifying potassium channel KCNH2 (Homo sapiens) (UniProt Q12809). In words: qHTS Assay for Small Molecule Inhibitors of the Human hERG Channel Activity (AID 588834).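 Also: top concentration of the series differs between compounds; % is scaled to controls: 0 for no effect and ±100 for the full control effect; lower thallium flux fluorescence means stronger hERG block; nearly all actives have a fitted effect of over 50% in size.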 To be noted: U2OS BacMam hERG, FluxOR thallium flux fluorescence; series mostly up to 46.1 µM. In a few lines: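 hERG-BacMam U2OS, 2000 cells/well; 0.7X FluxOR loading 1 hr RT dark; cpd ~10 min 37 °C; stim buffer; FDSS fluorescence 2 min @ 1 s; AC50 Hill fit.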

The target in test [8] is Luciferin 4-monooxygenase (Photinus pyralis) (UniProt P08659). Put plainly: Biochemical firefly luciferase enzyme assay for NPC (AID 624030).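 Also: purified P. pyralis luciferase at 10 nM with luciferin and ATP substrate; 0% = DMSO and -100% = full luciferase inhibition by PTC124 control; nearly all actives have a fitted effect of over 70% in size.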 To be noted: purified P. pyralis luciferase, luminescence, 5 min; series mostly up to 58.6 µM. The gist of the method: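 Purified P. pyralis luciferase at 10 nM in 50 mM Tris Acetate (final), luminescence read within 5 minutes of enzyme addition to compounds. Activity normalised to PTC124 versus DMSO; concentration-response curves classed by r2, magnitude and activity.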

Test [9] addresses Vitamin D3 receptor (Homo sapiens) (UniProt P11473). Put plainly: qHTS assay for small molecule antagonists of vitamin D receptor signaling (AID 588541; calls by dose curve;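 also: receptor activated by calcitriol during compound treatment; % is scaled to controls: 0 for no effect and ±100 for the full control effect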). To be noted: HEK293T VDR-UAS-bla, beta-lactamase ratio, antagonist mode; series mostly up to 76.7 µM. In a few lines: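 VDR-UAS-bla HEK293T cells in 2% charcoal-stripped FBS were stimulated with 1-alpha,25-dihydroxyvitamin D3 (3 nM final) plus compound for 16 h at 37 C. The beta-lactamase CCF4 readout was normalized to 50 nM agonist and DMSO, and Hill fits gave IC50.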

Test [10] shares this target. Put plainly: qHTS assay for small molecule agonists of vitamin D receptor signaling (AID 588543; calls by dose curve;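 also: 0% = DMSO basal and 100% = reference agonist control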). Conditions: HEK293T VDR-UAS-bla, beta-lactamase ratio, 16 h; series mostly up to 76.8 µM. In a few lines:
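Reporter cells (HEK293T, VDR-UAS-bla) were seeded in medium with 2% charcoal-stripped serum and incubated 5 h, then compounds in concentration series were added for 16 h at 37 °C. Stimulation was scaled between DMSO basal and 50 nM 1α,25-dihydroxyvitamin D3.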

Molecules are shown by their SMILES. Values joined by “and” are separate entries in the source; they are usually repeats but may differ in a detail not shown here. Identical values can stand only once. Inconclusive results are not listed. Active and inactive are the calls of the source. Unless noted, calls follow the shape of the dose curve; as a rule, active = well fitted inhibition curve with a large enough effect; inconclusive = small, poorly fitted or top-dose-only effect; inactive = flat fitted curve, though single readings scatter.

Chain of Voltage-gated inwardly rectifying potassium channel KCNH2 (Homo sapiens) (Q12809 whole entry, looked up): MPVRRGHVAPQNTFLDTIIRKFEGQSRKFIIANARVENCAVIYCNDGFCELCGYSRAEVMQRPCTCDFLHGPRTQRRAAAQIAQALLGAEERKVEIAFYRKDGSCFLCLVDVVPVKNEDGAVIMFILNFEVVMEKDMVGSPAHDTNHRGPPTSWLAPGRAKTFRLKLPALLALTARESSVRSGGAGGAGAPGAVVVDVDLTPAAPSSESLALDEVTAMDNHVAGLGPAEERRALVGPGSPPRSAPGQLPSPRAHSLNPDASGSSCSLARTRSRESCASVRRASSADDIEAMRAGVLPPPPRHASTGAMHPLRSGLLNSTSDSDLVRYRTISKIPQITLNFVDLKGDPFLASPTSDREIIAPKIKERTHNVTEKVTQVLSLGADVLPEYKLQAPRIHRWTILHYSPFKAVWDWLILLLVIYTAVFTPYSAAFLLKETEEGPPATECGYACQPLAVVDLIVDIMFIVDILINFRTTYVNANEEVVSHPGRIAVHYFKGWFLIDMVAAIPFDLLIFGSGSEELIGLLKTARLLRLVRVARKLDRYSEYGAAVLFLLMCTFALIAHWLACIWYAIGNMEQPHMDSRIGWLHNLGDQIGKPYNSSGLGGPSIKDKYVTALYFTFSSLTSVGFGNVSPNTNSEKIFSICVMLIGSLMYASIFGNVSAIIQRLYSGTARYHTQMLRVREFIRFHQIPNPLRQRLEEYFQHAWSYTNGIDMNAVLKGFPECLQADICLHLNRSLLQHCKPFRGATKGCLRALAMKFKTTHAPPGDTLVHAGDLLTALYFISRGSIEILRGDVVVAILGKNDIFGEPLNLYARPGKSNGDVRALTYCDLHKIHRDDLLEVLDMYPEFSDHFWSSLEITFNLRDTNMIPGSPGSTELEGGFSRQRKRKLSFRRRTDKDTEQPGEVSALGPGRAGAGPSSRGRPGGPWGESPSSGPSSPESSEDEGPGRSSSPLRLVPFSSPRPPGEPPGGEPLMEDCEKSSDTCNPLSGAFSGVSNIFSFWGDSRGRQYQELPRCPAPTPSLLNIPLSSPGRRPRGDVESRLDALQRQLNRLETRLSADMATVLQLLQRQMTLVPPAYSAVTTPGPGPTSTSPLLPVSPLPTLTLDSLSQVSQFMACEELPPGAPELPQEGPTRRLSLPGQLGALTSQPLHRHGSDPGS
Chain of Retinoic acid receptor RXR-alpha (Homo sapiens) (P19793 whole entry, looked up): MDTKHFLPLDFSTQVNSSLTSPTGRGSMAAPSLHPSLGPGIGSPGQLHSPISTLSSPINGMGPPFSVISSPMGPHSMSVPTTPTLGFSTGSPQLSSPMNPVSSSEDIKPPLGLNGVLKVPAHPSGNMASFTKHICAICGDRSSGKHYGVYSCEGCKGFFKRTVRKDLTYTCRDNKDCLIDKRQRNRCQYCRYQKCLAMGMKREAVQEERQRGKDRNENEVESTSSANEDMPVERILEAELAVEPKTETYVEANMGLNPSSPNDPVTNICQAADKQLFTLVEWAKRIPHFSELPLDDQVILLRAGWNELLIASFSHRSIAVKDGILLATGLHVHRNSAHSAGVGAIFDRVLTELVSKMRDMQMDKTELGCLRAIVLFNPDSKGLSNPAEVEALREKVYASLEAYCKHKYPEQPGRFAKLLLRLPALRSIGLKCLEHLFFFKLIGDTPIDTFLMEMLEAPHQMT
Chain of Vitamin D3 receptor (Homo sapiens) (P11473 whole entry, looked up): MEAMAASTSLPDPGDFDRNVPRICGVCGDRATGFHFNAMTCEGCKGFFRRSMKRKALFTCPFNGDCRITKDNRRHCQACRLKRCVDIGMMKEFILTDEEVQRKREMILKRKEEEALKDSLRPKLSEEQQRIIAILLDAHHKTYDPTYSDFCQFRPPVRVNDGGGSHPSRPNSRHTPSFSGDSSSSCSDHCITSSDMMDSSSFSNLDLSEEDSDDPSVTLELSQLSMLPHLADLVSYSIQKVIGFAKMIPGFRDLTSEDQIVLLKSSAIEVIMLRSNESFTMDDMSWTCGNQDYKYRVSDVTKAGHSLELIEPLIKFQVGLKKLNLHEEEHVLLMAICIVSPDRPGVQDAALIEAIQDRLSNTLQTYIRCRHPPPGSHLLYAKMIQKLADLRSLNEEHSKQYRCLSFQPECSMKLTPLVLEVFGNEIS
Chain of Luciferin 4-monooxygenase (Photinus pyralis) (P08659 whole entry, looked up): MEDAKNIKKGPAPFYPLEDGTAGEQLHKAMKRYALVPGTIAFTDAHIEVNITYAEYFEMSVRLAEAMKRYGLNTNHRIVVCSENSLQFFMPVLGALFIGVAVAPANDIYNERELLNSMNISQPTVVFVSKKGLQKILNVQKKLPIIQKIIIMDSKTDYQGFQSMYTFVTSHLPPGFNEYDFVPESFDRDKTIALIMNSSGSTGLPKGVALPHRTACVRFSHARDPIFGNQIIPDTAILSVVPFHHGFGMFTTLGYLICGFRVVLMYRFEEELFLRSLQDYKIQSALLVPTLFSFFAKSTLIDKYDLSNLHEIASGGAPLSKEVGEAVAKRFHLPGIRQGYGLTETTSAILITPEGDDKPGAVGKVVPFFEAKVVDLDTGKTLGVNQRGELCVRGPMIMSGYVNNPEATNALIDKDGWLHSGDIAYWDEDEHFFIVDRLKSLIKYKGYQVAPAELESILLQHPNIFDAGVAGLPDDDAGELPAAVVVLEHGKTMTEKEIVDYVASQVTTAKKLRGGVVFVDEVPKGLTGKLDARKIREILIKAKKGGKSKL
Chain of Thyroid hormone receptor beta (Homo sapiens) (P10828 whole entry, looked up): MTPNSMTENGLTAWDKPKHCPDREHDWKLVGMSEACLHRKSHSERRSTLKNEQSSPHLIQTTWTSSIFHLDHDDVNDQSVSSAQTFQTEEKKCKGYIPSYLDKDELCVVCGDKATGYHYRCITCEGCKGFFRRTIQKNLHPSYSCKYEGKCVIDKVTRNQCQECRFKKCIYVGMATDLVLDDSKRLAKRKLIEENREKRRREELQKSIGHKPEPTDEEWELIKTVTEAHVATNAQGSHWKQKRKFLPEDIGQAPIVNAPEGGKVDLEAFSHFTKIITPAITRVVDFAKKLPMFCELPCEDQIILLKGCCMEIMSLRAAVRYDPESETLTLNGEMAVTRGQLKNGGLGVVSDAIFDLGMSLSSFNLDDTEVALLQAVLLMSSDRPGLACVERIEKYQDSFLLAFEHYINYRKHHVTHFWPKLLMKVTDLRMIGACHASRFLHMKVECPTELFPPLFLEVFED
Chain of Peroxisome proliferator-activated receptor gamma (Homo sapiens) (P37231 whole entry, looked up): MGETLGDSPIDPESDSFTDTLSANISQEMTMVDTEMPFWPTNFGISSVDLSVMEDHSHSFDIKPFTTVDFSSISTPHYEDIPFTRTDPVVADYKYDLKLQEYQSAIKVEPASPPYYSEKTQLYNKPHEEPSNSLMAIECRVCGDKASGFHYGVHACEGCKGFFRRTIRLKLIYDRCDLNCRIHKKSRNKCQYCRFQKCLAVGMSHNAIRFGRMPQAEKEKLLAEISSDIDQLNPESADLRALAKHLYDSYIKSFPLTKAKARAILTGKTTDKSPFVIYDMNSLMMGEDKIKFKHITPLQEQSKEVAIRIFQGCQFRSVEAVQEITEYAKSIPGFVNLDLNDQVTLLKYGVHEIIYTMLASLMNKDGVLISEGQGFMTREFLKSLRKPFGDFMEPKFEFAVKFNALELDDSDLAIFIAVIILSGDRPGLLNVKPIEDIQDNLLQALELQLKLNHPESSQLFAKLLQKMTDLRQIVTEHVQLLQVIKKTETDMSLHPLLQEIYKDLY

With `Nc1ccc(S(=O)(=O)c2ccc(N)cc2)cc1`, the result in test [1] and in test [3] was inactive. Moreover, the max response is 9.37% in [2], -11.9% in test [4] and -26.2% (inactive) in test [5]. Further, in [6], the activity change % (negative = inhibition) is -17.4% (inactive) and -7.69% (inactive). Further, the Potency entry in [7] and in [8] was “inactive” in each case.

With `C/C=C/C(=O)N(CC)c1ccccc1C`, in [7], the Potency entry was “inactive”.

On to `FC(F)(F)C(Cl)Br` (centres undefined), for which the outcome in test [1] and in test [3] was inactive. The max response was -10.5% in [2], -1.63% in test [4] and -3.82% (inactive) in [5]. Besides, the activity change % (negative = inhibition) in test [6] is 8.04% (inactive). Besides, the Potency entry in [7] and in test [8] was “inactive” each time.

Turning to `COc1ccc(O)cc1`, the outcome in test [9], in test [10] and in test [3] was inactive. Moreover, the max response in test [2] is -5.99%; in test [4] it was -9.24%; in [5], -8.57% (inactive). The Potency entry in test [7] and in test [8] was “inactive” in each case.

Turning to `CCCCOC(=O)c1ccc(N)cc1`, the outcome in [9], in test [10] and in test [3] was inactive. Besides, the results for the max response in test [2], in test [4] and in test [5] were 8.21%, -1.8% and -25.6% (inactive), respectively. Also, the Potency entry in test [7] was “inactive”.

As to `CCN[C@H]1CN(CCCOC)S(=O)(=O)c2sc(S(N)(=O)=O)cc21`, the Potency entry in test [7] was “inactive”.

For `CCCCCC(N)=O`, the outcome in test [1], in test [9], in test [10] and in [3] was inactive. The results for the max response in test [2], in test [4] and in test [5] were -21.2%, -2.91% and -2.1% (inactive), respectively. Also, in test [6], the activity change % (negative = inhibition) was -10.5% (inactive). Besides, the Potency result in test [7] and in [8] was “inactive” throughout.

For the compound `CCCC(O)C(CC)CO` (centres undefined), the max response is -0.667% in [2], -4.1% in test [4] and 8.72% (inactive) in test [5]. Further, in [3], the call was inactive. In addition, in test [6], the activity change % (negative = inhibition) is 10.7% (inactive). Further, the Potency result in [7] and in test [8] was “inactive” in each case.

Take `O=C(OOC(=O)c1ccccc1)c1ccccc1`: the result in [1] and in test [3] was inactive. Also, the figures for the max response in test [2], in test [4] and in test [5] were -15.8%, -16.7% and 10.6% (inactive), respectively. In addition, the Potency result in test [7] and in test [8] was “inactive” throughout.

Turning to `Cc1cc(=O)[nH]c(=S)[nH]1`, the outcome in test [1], in test [9], in [10] and in [3] was inactive. The max response in test [2] was -2.22%; in test [4], -3.7%; in [5] it was 1.44% (inactive). The activity change % (negative = inhibition) in test [6] was 15.5% (inactive). Also, in [8], the Potency entry is “inactive”.

In the case of `C=CCNC(N)=S`, the result in test [9], in test [10] and in test [3] was inactive. For the same compound, the max response was 14.7% in [2], -1.13% in test [4] and -16.9% (inactive) in test [5]. Also, the activity change % (negative = inhibition) in test [6] was -17.1% (inactive). The Potency result in test [7] and in [8] was “inactive” throughout.

On to `Cc1ccc(C(C)C)c(O)c1`, for which the outcome in test [9], in [10] and in test [3] was inactive. Also, the max response in test [2] was -0.0487%; in test [4] it was -9.5%; in [5], -24.5% (inactive). In test [6], the activity change % (negative = inhibition) was -7.05% (inactive). The Potency entry in test [7] and in test [8] was “inactive” in each case.

Regarding `CC(=O)Nc1cccc(O)c1`, the max response in [2] was 11%; in [4], -5.06%; in test [5] it was 5.72% (inactive). Moreover, the compound was called inactive in test [3]. Also, the activity change % (negative = inhibition) in test [6] is 8.82% (inactive). Further, the Potency entry in [8] was “inactive”.

As for `CC(=O)Nc1ccc(C(=O)O)cc1`, the result in test [1] and in test [3] was inactive. The max response in test [2] is -5.85%; in test [4], -6.58%; in test [5], 1.7% (inactive). Besides, in test [6], the activity change % (negative = inhibition) is 2.92% (inactive). Moreover, the Potency entry in [7] and in [8] was “inactive” throughout.

For `O=C1c2cccc(O)c2C(=O)c2c(O)cccc21`, the outcome in [1] and in [10] was inactive. Also, the activity change % (negative = inhibition) in test [6] is -11.3% (inactive). Further, the Potency result in test [7] and in [8] was “inactive” throughout.

Consider `CCN(CC)C(=O)c1cccc(C)c1`, for which the outcome in test [1], in [9], in test [10] and in test [3] was inactive. For the same compound, the max response in [2] is -4.92% and 6.96%; in test [4], -0.756% and -2.65%; in [5] it was 0.203% (inactive) and -8.17% (inactive). Besides, in [6], the activity change % (negative = inhibition) was -13.1% (inactive). Besides, the Potency entry in [7] and in [8] was “inactive” in each case.

Take `Cc1c(C(=O)NCCO)[n+](=O)c2ccccc2n1[O-]`: the result in test [9] and in [3] was inactive. In addition, the figures for the max response in [2], in test [4] and in [5] were -9.58%, -9.28% and -2.52% (inactive), respectively. Moreover, in test [6], the activity change % (negative = inhibition) was -3.26% (inactive). Moreover, the Potency result in [7] and in test [8] was “inactive” throughout.

With `CCCCCCCC(=O)OCC(COC(=O)CCCCCCC)OC(=O)CCCCCCC`, the result in test [9], in [10] and in test [3] was inactive. The max response is -2.18% in test [2], -12.4% in test [4] and 4.61% (inactive) in test [5]. In [6], the activity change % (negative = inhibition) was -4.42% (inactive). The Potency entry in test [7] and in test [8] was “inactive” in each case.

With `CC(C)=CCC/C(C)=C/CO`, the result in test [1], in test [9] and in test [3] was inactive. Moreover, the max response in test [2] was -9.95%; in test [4] it was -9.74%; in test [5], -1.85% (inactive). Further, the activity change % (negative = inhibition) in test [6] was 13.2% (inactive). Also, the Potency entry in test [7] and in test [8] was “inactive” in each case.
